These results are taken from PubChem BioAssay.

Structures are written as SMILES. Active and inactive are the calls of the source.

The test system of assay [1] is Plasmodium falciparum Sir2 (PF13_0152, Sir2A). The experiment in a line: Plasmodium falciparum Sir2A binding compounds – biochemical, small-molecule microarray, 635 nm fluorescence, primary screen (AID 1098).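 Also: score merges spot fluorescence intensity with its signal-to-noise ratio.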 The note with it: fluorescence 635 nm, higher = more signal.
The nature of assay [2]: probe aDKK1 binding to arrayed compounds – biochemical, biotinylated probe, 635/667 nm fluorescence, primary screen (AID 1099).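 Also: score merges 667nm spot fluorescence with signal to noise across triplicate slides; reference of the scale not given here.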 The note with it: small-molecule microarray, higher = more signal.
The nature of assay [3]: probe aCHRDL2 binding to arrayed compounds – biochemical, biotinylated probe, 635/667 nm fluorescence, primary screen (AID 1100). The note with it: small-molecule microarray, higher = more signal.
A short description of assay [4]: change in splice reporter luminescence, either direction, cell-based, HEK293, spliceosome inhibition project, primary screen (AID 1101).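 Also: HEK293 cells carrying a splicing-competent luciferase reporter gene; test concentration not given here.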 The note with it: HEK293 splicing luciferase reporter, 24 h, higher = more signal, called active from +8 up or from −8 down. (In general: A reporter such as luciferase makes a cellular process visible.)
Assay [5] concerns the target Fibroblast growth factor 10 (Homo sapiens) (UniProt O15520). The experiment in a line: compounds binding fibroblast growth factor 10 – biochemical, small-molecule microarray, 635 nm fluorescence, primary screen (AID 1102). The note with it: FGF10 binding, fluorescence 635 nm, higher = more signal.
Assay [6] has as its system glycogen synthase kinase-3 (GSK3A per assay name; protocol says GSK3B). The experiment in a line: compounds binding glycogen synthase kinase-3 – biochemical, small-molecule microarray, 635 nm fluorescence, GSK3A, primary screen (AID 1103). Also: the record names both GSK3A and GSK3B. The note with it: fluorescence 635 nm, higher = more signal.
In assay [7] the target is Epidermal growth factor receptor (Homo sapiens) (UniProt P00533). In words: compounds binding epidermal growth factor receptor – biochemical, small-molecule microarray, 635 nm fluorescence, primary screen (AID 1104).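 Also: score merges 667 nm emission intensity with spot signal to noise over triplicate slides.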 The note with it: EGFR binding, higher = more signal.
Epidermal growth factor receptor (Homo sapiens), sequence (P00533 whole entry, looked up): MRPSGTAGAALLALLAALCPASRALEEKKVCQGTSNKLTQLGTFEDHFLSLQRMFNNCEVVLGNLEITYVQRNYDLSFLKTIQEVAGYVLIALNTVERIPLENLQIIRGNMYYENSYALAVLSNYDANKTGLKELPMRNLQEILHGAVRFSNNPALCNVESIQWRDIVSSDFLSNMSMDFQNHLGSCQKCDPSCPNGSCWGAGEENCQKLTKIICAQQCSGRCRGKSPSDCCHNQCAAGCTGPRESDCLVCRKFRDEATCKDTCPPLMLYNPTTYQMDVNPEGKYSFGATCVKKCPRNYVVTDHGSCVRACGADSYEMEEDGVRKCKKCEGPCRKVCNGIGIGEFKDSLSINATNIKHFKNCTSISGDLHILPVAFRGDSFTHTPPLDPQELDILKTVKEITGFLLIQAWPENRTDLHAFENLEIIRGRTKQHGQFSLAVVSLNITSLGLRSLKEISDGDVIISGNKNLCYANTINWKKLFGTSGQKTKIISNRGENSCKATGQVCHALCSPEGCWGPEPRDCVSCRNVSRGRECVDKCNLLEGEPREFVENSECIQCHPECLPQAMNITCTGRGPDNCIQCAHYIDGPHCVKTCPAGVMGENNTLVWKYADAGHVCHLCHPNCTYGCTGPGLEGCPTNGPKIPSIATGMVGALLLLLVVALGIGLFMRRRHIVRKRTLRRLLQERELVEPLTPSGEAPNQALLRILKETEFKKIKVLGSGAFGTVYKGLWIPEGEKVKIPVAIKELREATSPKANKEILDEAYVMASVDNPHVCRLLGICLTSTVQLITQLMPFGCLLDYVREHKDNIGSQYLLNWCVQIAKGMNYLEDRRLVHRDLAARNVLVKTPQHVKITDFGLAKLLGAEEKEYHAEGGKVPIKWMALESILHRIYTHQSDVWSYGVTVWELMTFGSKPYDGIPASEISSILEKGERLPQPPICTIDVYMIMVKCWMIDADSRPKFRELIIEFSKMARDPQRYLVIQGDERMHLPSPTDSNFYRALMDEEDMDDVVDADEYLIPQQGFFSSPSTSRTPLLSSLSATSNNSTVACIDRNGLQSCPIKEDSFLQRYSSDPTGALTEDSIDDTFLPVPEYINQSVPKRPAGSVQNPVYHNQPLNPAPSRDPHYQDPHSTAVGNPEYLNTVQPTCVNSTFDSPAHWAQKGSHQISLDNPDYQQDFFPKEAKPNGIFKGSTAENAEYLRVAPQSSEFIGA
The target of assay [8] is Follistatin-related protein 3 (Homo sapiens) (UniProt O95633). In words: compounds binding follistatin-related protein 3 – biochemical, small-molecule microarray, 635 nm fluorescence, primary screen (AID 1105).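 Also: score merges emission near 667 nm and signal to noise per printed spot across three slides.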 The note with it: FSTL3 binding, higher = more signal.
Follistatin-related protein 3 (Homo sapiens), sequence (O95633 whole entry, looked up): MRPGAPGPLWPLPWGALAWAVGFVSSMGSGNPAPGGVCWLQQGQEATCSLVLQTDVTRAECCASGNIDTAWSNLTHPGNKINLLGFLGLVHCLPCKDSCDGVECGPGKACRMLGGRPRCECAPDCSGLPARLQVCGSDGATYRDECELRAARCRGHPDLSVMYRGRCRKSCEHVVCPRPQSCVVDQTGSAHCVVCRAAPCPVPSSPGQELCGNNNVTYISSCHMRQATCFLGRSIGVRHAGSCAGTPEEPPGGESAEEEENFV
Assay [9] has as its target Dickkopf-related protein 1 (Homo sapiens) (UniProt O94907). The experiment in a line: small molecules binding DKK1 protein – biochemical, small-molecule microarray, 635 nm fluorescence scan, primary screen (AID 1106).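 Also: score merges emission near 667 nm with signal to noise over three replicate slides.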 The note with it: higher = more signal.
The test system of assay [10] is Inhibin beta A chain (activin A). In words: small molecules binding activin A – biochemical, small-molecule microarray, 635 nm fluorescence scan, primary screen (AID 1107).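 Also: mouse activin A protein probed at 4.33 µg/mL on printed slides; score merges bound-protein fluorescence near 667 nm with spot signal-to-noise.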 The note with it: INHBA, higher = more signal.

Fibroblast growth factor 10 (Homo sapiens), sequence (O15520 whole entry, looked up): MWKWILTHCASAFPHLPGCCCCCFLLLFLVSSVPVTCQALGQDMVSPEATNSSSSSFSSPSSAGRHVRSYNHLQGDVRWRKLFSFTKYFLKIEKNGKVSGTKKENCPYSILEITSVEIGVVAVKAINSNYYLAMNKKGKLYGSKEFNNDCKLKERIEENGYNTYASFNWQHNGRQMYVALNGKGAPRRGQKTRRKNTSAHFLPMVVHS
Dickkopf-related protein 1 (Homo sapiens), sequence (O94907 whole entry, looked up): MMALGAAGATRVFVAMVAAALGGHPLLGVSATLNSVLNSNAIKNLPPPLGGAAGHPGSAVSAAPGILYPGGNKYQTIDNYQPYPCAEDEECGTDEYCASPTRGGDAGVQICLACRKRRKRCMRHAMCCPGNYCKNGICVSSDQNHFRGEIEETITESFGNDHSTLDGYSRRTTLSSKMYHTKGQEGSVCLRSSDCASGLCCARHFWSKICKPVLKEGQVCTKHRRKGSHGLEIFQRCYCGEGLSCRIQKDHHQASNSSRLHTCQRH

In the case of `C#CCN(CC1=CCCCC1)[C@H](c1ccccc1Br)[C@@H](O)Cc1ccccc1`, the composite z-score in [1] is 1.53; in [2], -0.0907; in [3], 0.979; in assay [5] it was -1.25; in assay [6], -0.28; in [7], -1.56. For the same compound, the composite z-score in [8] is -1.28; in [9], -1.07; in assay [10], 0.685. Moreover, the z-score in assay [4] is -1.37 (inactive).

In the case of `COCCOC(=O)N1C(=O)[C@@]2(c3cc(C#CC4=CCCCC4)ccc31)[C@H](C(=O)N1CCc3cc(OC)c(OC)cc3C1)[C@H]1C(=O)O[C@H](c3ccccc3)[C@H](c3ccccc3)N1[C@@H]2c1ccc(OCCO)cc1`, the composite z-score is 0.563 in assay [1]; 0.0129 in assay [2]; -0.134 in assay [3]; 1.3 in assay [5]; 1.3 in [6]; 0.649 in assay [7]. The composite z-score in assay [8] amounted to 1.03; in assay [9], 0.8; in [10], 0.706. Further, the z-score in assay [4] is 0.342 (inactive).

With `COCCOC(=O)N1C(=O)[C@@]2(c3cc(C#CC4=CCCCC4)ccc31)[C@H](C(=O)Nc1nc3ccccc3s1)[C@H]1C(=O)O[C@H](c3ccccc3)[C@H](c3ccccc3)N1[C@@H]2c1ccccc1OCCO`, the composite z-score in assay [1] was found to be 0.966; in assay [2] it was 0.756; in assay [3], 0.4; in [5], 1.33; in assay [6], 1.29; in assay [7], 0.765. In addition, the figures for the composite z-score in assay [8], in assay [9] and in assay [10] were 1.41, 0.785 and 1.3, respectively. Further, in [4], the z-score was -0.823 (inactive).

In the case of `CN(C)CCCCCCNC(=O)[C@@H]1C[C@@H]2C(=O)N[C@@H](CCCCN)C(=O)N2[C@@H]1c1cccc(OCCO)c1`, the composite z-score in assay [1] is 1.96; in assay [2], 2.69; in assay [3] it was 1.65; in assay [5], 1.59; in [6], 1.47; in assay [7], 1.11. The composite z-score in [8] is 1.66; in assay [9], 2.13; in assay [10], 1.55. In addition, the z-score in [4] was -1.56 (inactive).

Regarding `C=CCNC(=O)[C@@H]1[C@H]2C(=O)O[C@H](c3ccccc3)[C@H](c3ccccc3)N2[C@H](c2ccc(OCCO)cc2)[C@@]12C(=O)Nc1ccc(C#CCCO)cc12`, the composite z-score was 1.7 in [1]; -0.0674 in assay [2]; 0.456 in [3]; 1.22 in [5]; 1.27 in assay [6]; 0.652 in assay [7]. The composite z-score is 1.42 in [8], 1.12 in assay [9] and 1.26 in assay [10]. In addition, the z-score in assay [4] is -1.09 (inactive).

As for `COc1cc2c(cc1OC)CN(C(=O)[C@@H]1[C@H]3C(=O)O[C@H](c4ccccc4)[C@H](c4ccccc4)N3[C@H](c3ccc(O)cc3)[C@@]13C(=O)Nc1ccc(C#CC4(O)CCCCCC4)cc13)CC2`, the composite z-score in assay [1] is 1.41; in [2], -0.767; in assay [3] it was -0.692; in [5], 1.28; in [6], 1.29; in assay [7] it was 0.458. In addition, the results for the composite z-score in assay [8], in assay [9] and in [10] were 0.498, 0.474 and -0.439, respectively. For the same compound, the z-score in assay [4] was 0.263 (inactive).

As for `CCOC(=O)C1=CCC(c2ccc(C)cc2)N(S(=O)(=O)c2ccc(C)cc2)C1` (stereo not given), the composite z-score was 0.751 in assay [1]; 0.524 in [2]; 0.845 in assay [3]; 0.129 in assay [5]; 0.301 in assay [6]; -0.136 in assay [7]. Moreover, the composite z-score was found to be 0.058 in assay [8], 0.0296 in assay [9] and 1.42 in [10]. Also, the z-score in assay [4] is -0.688 (inactive).

Take `COc1ccc([Si](C)(C)[C@H]2[C@H](CC(=O)N3Cc4ccccc4C[C@H]3CO)O[C@@]3(C(=O)N(Cc4ccc(N5CCC5=O)cc4)c4ccccc43)[C@@H]2C)cc1`: the composite z-score is 1.21 in assay [1]; -0.283 in assay [2]; 0.51 in [3]; 1.15 in [5]; 0.972 in assay [6]; 1.11 in assay [7]. Moreover, the results for the composite z-score in assay [8], in assay [9] and in [10] were 1.44, 1 and 1.28, respectively. Moreover, the z-score in assay [4] is -0.315 (inactive).

For `CCCC[C@@H]1C[C@H]1[C@@H](NC(=O)c1ccco1)c1ccc(C(=O)OC)cc1`, the composite z-score is -0.433 in [1]; 0.0294 in assay [2]; 0.838 in [3]; 0.0373 in assay [5]; -1.09 in assay [6]; -0.643 in assay [7]. The figures for the composite z-score in assay [8], in assay [9] and in assay [10] were -0.76, -0.633 and 0.807, respectively. Moreover, the z-score in [4] is 0.965 (inactive).

Take `C=C(CCCC)C(=O)CC[C@@H](OC(=O)c1cccnc1)c1ccc(CO)o1`: the composite z-score was 1.15 in assay [1]; 0.0013 in assay [2]; -0.269 in assay [3]; 1.21 in assay [5]; 0.958 in assay [6]; 0.641 in [7]. Moreover, the composite z-score in assay [8] turned out to be 0.916; in assay [9] it was 0.576; in assay [10], 1.3. The z-score in assay [4] is 0.08 (inactive).
